From the OligoGym collection
Note: reference of the scale not given here.

What follows are sequences tested against SLC28A2 (assay: pooled miR-30 sensor sort-seq; sequence = guide strand). Details: shRNA.
In the case of TTGTTGTAGAATCCACAGCAGT, the sensor-assay potency score (higher = more potent) is reported as -1.13.
TTCTTTTTCCATGAGCTCCAGC showed a sensor-assay potency score (higher = more potent) of -0.532.
TCTTCTTGAACAATCTGGCGTG was tested, and the sensor-assay potency score (higher = more potent) was -0.29.
Work on TTGGTGAAACTTGTGTTTGGGA yielded a sensor-assay potency score (higher = more potent) of -0.24.
TTCCAGGACATTCCTCTCCTTC was tested, and the sensor-assay potency score (higher = more potent) was -1.16.
For TTGGACAAGTCACTCTTCCGGT, the sensor-assay potency score (higher = more potent) was -0.0512.
With TTGAACAATCTGGCGTGTGTTT the sensor-assay potency score (higher = more potent) was -0.953.
In the case of ATAGTGATTTGTAAAAACCAGG, the sensor-assay potency score (higher = more potent) is reported as -0.831.

The sequences below were run against SLC29A1 in the same assay as above. Details: shRNA.
With TTGAGCTGCTGGTAGTAGCGGT the sensor-assay potency score (higher = more potent) was 0.0578.
Work on TTGACCTCAACAGTCACGGCTG yielded a sensor-assay potency score (higher = more potent) of 0.158.
In the case of ATGAAGAAGATGAACCAGGCAT, the sensor-assay potency score (higher = more potent) is reported as 0.328.
Work on TCCTTTGCTAATGAGGTCCAAC yielded a sensor-assay potency score (higher = more potent) of -1.65.
Sequence TAGGGTCATGACATTGTTGAAG has a sensor-assay potency score (higher = more potent) of -0.605.
In the case of TTGCTAATGAGGTCCAACTTGG, the sensor-assay potency score (higher = more potent) is reported as -1.11.
Work on TTTGCTAATGAGGTCCAACTTG yielded a sensor-assay potency score (higher = more potent) of -0.866.
For TTTGTATCTGTCCTGAGGCTGG, the sensor-assay potency score (higher = more potent) was -0.764.
For TTGAAGATGGCACTGAGAGAGT, the sensor-assay potency score (higher = more potent) was -0.713.
Sequence TTGTGAAATACTGAGTGGCCGT has a sensor-assay potency score (higher = more potent) of -0.907.
TCGAAGACCACAGTCAGGTAGC was tested, and the sensor-assay potency score (higher = more potent) was -0.552.
In the case of AAGACCACAGTCAGGTAGCGGC, the sensor-assay potency score (higher = more potent) is reported as -0.976.
With AATGTTGCACAGCAGCAGCAGT the sensor-assay potency score (higher = more potent) was -1.2.
With AAATGATAACAGCACAGGCTGT the sensor-assay potency score (higher = more potent) was -0.935.
Sequence TCAAGAAACAGGACACAGGAAT has a sensor-assay potency score (higher = more potent) of -0.724.
TTGCACAGCAGCAGCAGTGGCA showed a sensor-assay potency score (higher = more potent) of -0.846.
For TTCAAGCTTGAGCTGCTGGTAG, the sensor-assay potency score (higher = more potent) was 0.0487.
Sequence TAACGTTCCCAGGTGCTGCTGC has a sensor-assay potency score (higher = more potent) of 0.232.
TGAAACTCCAGATTCCTCTTTG showed a sensor-assay potency score (higher = more potent) of -0.131.
ATATTGAAAGTCAAGAAACAGG showed a sensor-assay potency score (higher = more potent) of -1.17.
TGAATTAATGAGCACGATCTTG showed a sensor-assay potency score (higher = more potent) of -0.995.
ATGATAACAGCACAGGCTGTGA gave a sensor-assay potency score (higher = more potent) of -1.06.
TTTCTGATAGCTCCGAGCCACT was tested, and the sensor-assay potency score (higher = more potent) was -1.47.

The sequences below were run against SLC29A3 in the same assay as above. Details: shRNA.
With TTTGTAATAACTCTAGGGCGAA the sensor-assay potency score (higher = more potent) was -1.16.
Work on TTGAACTGTGCTGAAAGTCGTC yielded a sensor-assay potency score (higher = more potent) of 0.651.
TATTTCTTCTTCAACTGTCTCA showed a sensor-assay potency score (higher = more potent) of 0.0304.
Sequence TTACAGAGCACGAAGAGGGGGA has a sensor-assay potency score (higher = more potent) of 0.172.
TTTGCTTGCATCTCGCTGTCAG was tested, and the sensor-assay potency score (higher = more potent) was 0.244.
TTTGAACATCCAGTACTCCTTG gave a sensor-assay potency score (higher = more potent) of 0.313.
Work on TTGCTTGCATCTCGCTGTCAGC yielded a sensor-assay potency score (higher = more potent) of -1.44.
Sequence TTGCATCTCGCTGTCAGCTGGA has a sensor-assay potency score (higher = more potent) of 0.563.
TTGACATGTTGTAAACAGGAAC showed a sensor-assay potency score (higher = more potent) of -1.02.
